About 83,000 compounds went through this panel and 20% of them were active in at least one assay; those are over-represented in the sample as a whole.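 How to read the values: 0–100, growth inhibition (40 = 60% inhibited); 0, no net growth; -100 to 0, cell death (-40 = 40% of starting cells died; -100 = all dead).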 The source made the active and inactive calls. Rule for the calls: active = growth percent below 10; inactive = the rest.
Experiments:
Experiment in all cases: NCI-60 one-dose screen, 48 h (100 = growth as untreated, 0 = no growth, -100 = all killed)
Details in all cases: 10 µM unless noted
HCT-15 colon = system: HCT-15 colon
HT29 colon = system: HT29 colon
SNB-75 CNS = system: SNB-75 CNS
SNB-19 CNS = system: SNB-19 CNS
U251 CNS = system: U251 CNS
PC-3 prostate = system: PC-3 prostate
SK-MEL-5 melanoma = system: SK-MEL-5 melanoma
UACC-62 melanoma = system: UACC-62 melanoma
LOX IMVI melanoma = system: LOX IMVI melanoma
SK-MEL-28 melanoma = system: SK-MEL-28 melanoma

Measured: growth

C=C(C)[C@@H]1CC[C@]2(C(=O)NCCNCCN)CC[C@]3(C)[C@H](CC[C@@H]4[C@@]5(C)C/C(=C/c6ccncc6)C(=O)C(C)(C)[C@@H]5CC[C@]43C)[C@@H]12
inactive: HCT-15 colon 91.4% | HT29 colon 96% | SNB-75 CNS 78.1% | SNB-19 CNS 90.2% | U251 CNS 91.2% | PC-3 prostate 88.8% | SK-MEL-5 melanoma 96.3% | UACC-62 melanoma 86.6% | LOX IMVI melanoma 96% | SK-MEL-28 melanoma 99.2%

COc1cccc(/C=C/C(=O)c2cc3c(N)c(C(=O)Nc4ccccc4)sc3nc2C)c1
active: HCT-15 colon -35.1% | HT29 colon -7.47% | SNB-75 CNS 3% | SNB-19 CNS -3.91% | U251 CNS -52.9% | LOX IMVI melanoma -83.2%
inactive: PC-3 prostate 41.7% | SK-MEL-5 melanoma 34.8% | UACC-62 melanoma 20.2% | SK-MEL-28 melanoma 50.4%

Fc1ccc2[nH]cc(-c3nonc3-c3c[nH]c4ccc(Br)cc34)c2c1
inactive: SNB-75 CNS 33.7% | SNB-19 CNS 35.8% | U251 CNS 13.6% | PC-3 prostate 26.7% | SK-MEL-5 melanoma 49.8% | UACC-62 melanoma 28% | SK-MEL-28 melanoma 61.8%
active: HCT-15 colon 9.29% | HT29 colon -51.8% | LOX IMVI melanoma -53.9%

Cc1nc(-c2ccccc2)cc2c(O)c(C(=O)NN)[nH]c(=O)c12
inactive: HCT-15 colon 107% | HT29 colon 114% | SNB-75 CNS 104% | SNB-19 CNS 106% | U251 CNS 106% | PC-3 prostate 67.3% | SK-MEL-5 melanoma 100% | UACC-62 melanoma 98.6% | LOX IMVI melanoma 107% | SK-MEL-28 melanoma 111%

CC(C)N1CN2C(=S)NC3C2N(C1)C(=S)N3C (stereo not given)
inactive: HCT-15 colon 105% | HT29 colon 92.4% | SNB-75 CNS 85.5% | SNB-19 CNS 100% | U251 CNS 101% | PC-3 prostate 98% | SK-MEL-5 melanoma 97.9% | UACC-62 melanoma 96.6% | LOX IMVI melanoma 98.9% | SK-MEL-28 melanoma 114%

CN(C)CC(=O)Nc1ccc2ncnc(Nc3ccc(Oc4cccc(C(F)(F)F)c4)c(Cl)c3)c2c1
inactive: SNB-75 CNS 87.2% | SNB-19 CNS 70.3% | U251 CNS 36.2% | PC-3 prostate 61.7% | SK-MEL-5 melanoma 66.5% | UACC-62 melanoma 88.2% | SK-MEL-28 melanoma 78%
active: HCT-15 colon 1.59% | HT29 colon 2.56% | LOX IMVI melanoma -93%

O=C(O)c1[nH]c(=O)[nH]c(=O)c1[N+](=O)[O-]
inactive: HCT-15 colon 98.8% | HT29 colon 129% | SNB-75 CNS 93.4% | SNB-19 CNS 110% | U251 CNS 104% | PC-3 prostate 96.7% | SK-MEL-5 melanoma 110% | UACC-62 melanoma 106% | LOX IMVI melanoma 105% | SK-MEL-28 melanoma 121%

COC(=O)[C@]1(C)CCC[C@]2(C)[C@H]3C[C@H]4C(C(C)C)=C[C@]3(CC[C@H]21)[C@H]1[C@@H]4[C@@H](OCCC#N)CC[C@@H]1OCCC#N
active: HT29 colon 6.91% | PC-3 prostate 2.36%
inactive: HCT-15 colon 29.9% | SNB-75 CNS 75.6% | SNB-19 CNS 52.3% | U251 CNS 33.3% | SK-MEL-5 melanoma 26.2% | UACC-62 melanoma 39.5% | LOX IMVI melanoma 59.7% | SK-MEL-28 melanoma 61.9%

O=C(NCCCN1CCOCC1)c1cccc(N2C(=O)/C(=C/c3ccc(F)cc3)SC2=S)c1
inactive: HCT-15 colon 99.8% | HT29 colon 108% | SNB-75 CNS 62.5% | SNB-19 CNS 92.8% | U251 CNS 100% | PC-3 prostate 75.3% | SK-MEL-5 melanoma 97.3% | UACC-62 melanoma 88.4% | LOX IMVI melanoma 87.3% | SK-MEL-28 melanoma 104%

Fc1cccc(CNc2c3ccccc3nc3ccccc23)c1F
inactive: HCT-15 colon 39.5% | HT29 colon 29.1% | SNB-75 CNS 78.8% | SNB-19 CNS 58.5% | U251 CNS 65.6% | PC-3 prostate 57.1% | SK-MEL-5 melanoma 83% | UACC-62 melanoma 75.7% | LOX IMVI melanoma 39.2% | SK-MEL-28 melanoma 96.9%

Cc1cc2c(O)c(-c3cc(Cl)ccc3Cl)c3sc(=O)oc3c2cc1C
inactive: HCT-15 colon 74.5% | HT29 colon 103% | SNB-75 CNS 61.2% | SNB-19 CNS 77.6% | U251 CNS 45.4% | PC-3 prostate 29.2% | SK-MEL-5 melanoma 42.5% | UACC-62 melanoma 52.2% | LOX IMVI melanoma 78.4% | SK-MEL-28 melanoma 81%

CN1CCN(Cc2ccc3c(NNC(=O)c4ccccc4)nc4cc(F)ccc4n23)CC1
inactive: HCT-15 colon 33.8% | HT29 colon 30.7% | SNB-75 CNS 48.8% | SNB-19 CNS 27.4% | U251 CNS 12.2% | PC-3 prostate 39.9% | SK-MEL-28 melanoma 34.9%
active: SK-MEL-5 melanoma -26.8% | UACC-62 melanoma 4.48% | LOX IMVI melanoma 7.25%

Nc1ncnc2c1N=C(c1ccc3c(c1)OCO3)CC(c1cccc(Nc3ccnc4cc(Cl)ccc34)c1)N2 (stereo not given)
inactive: HCT-15 colon 36.4% | HT29 colon 27.8% | SNB-75 CNS 74.6% | SNB-19 CNS 58.2% | U251 CNS 26.5% | PC-3 prostate 54.2% | SK-MEL-5 melanoma 53.4% | UACC-62 melanoma 57% | LOX IMVI melanoma 27.2% | SK-MEL-28 melanoma 91.3%

From PubChem BioAssay (NCI)
